Sequences and labels used below:
B1: VH:VL chains; a variant is named by its letters at X, in order (parent)
chain 1: QVQLVQSGAEVKKPGASVKVSCKASGYTFTDYXMHWVRQAPGQGLEWMGXVNPNXXXTTYNQKFEGRVTMTTDTSTSTAYMELRSLRSDDTAVYYCARXNXLDXWGQGTTVTVSS
chain 2: DIQMTQSPSSLSASVGDRVTITCSVSSSVSSIYLHWYQQKPGKAPKLLIYSTSNLASGVPSRFSGSGSGTDFTLTISSLQPEDFATYYCQVYSGYPLTFGGGTKVEIK

Some of the results follow. How many sequences the whole screen found active is unknown.

The variants in this assay derive from B1. Nature of the assay: yeast display scFab, FACS + sequencing. Conditions: with MET. A digest of the protocol:
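Heavy-chain CDR mutant scFab yeast surface library, enriched by two magnetic rounds on HGFR-Fc-coated Protein A beads and then by FACS. Cells were labelled with 1 nM HGFR-Fc in PBSB with 1% milk and anti-Myc for 3 h at room temperature, and the top 50% antigen-positive cells were gated. Round-3 sorted and input populations were deep sequenced in two replicates. Antigen binding call: positive if a sequence occurred in both antigen-positive samples, negative if it occurred only in input.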
Regarding SEARSFGV, the antigen binding call is “no binding”.

For the variant YRGRDASS, the antigen binding call was “binds”.

Consider YRGRSAGS, for which the antigen binding call is on record as “binds”.

DAGGASGV: the antigen binding call is “no binding”.

With VRGTDAGV, the antigen binding call is on record as “no binding”.

Consider VRRRGAVV, for which the antigen binding call was “binds”.

For the variant VRGTDAVV, the antigen binding call is “no binding”.

As to VRRRGAGV, the antigen binding call is given as “binds”.

VERASAVV: the antigen binding call is recorded as “no binding”.

For SGRGNSGV, the antigen binding call was “no binding”.

Take DARADSGV: the antigen binding call is “no binding”.

As to AARADDGV, the antigen binding call is on record as “no binding”.

For YRAKGSGV, the antigen binding call is reported as “binds”.

Turning to YRAKGAGV, the antigen binding call was “binds”.

With YRTRDSGV, the antigen binding call was “binds”.

With YRTKGSGV, the antigen binding call is “binds”.

As to YGAKGDGV, the antigen binding call is reported as “no binding”.

With DTGTGASD, the antigen binding call is reported as “no binding”.

With VAGGDAGV, the antigen binding call was “no binding”.

In the case of AREEGFSV, the antigen binding call was “no binding”.

With YRAGDAVV, the antigen binding call is given as “binds”.

As to YRAKGAVV, the antigen binding call is recorded as “binds”.

As for ARAGDAVV, the antigen binding call is “no binding”.

As to DRAGDDVV, the antigen binding call was “no binding”.

For AARADSSA, the antigen binding call is on record as “no binding”.

VGGGADVA: the antigen binding call was “no binding”.

As to VTKTGDAV, the antigen binding call is listed as “binds”.

As for YTKTGDAV, the antigen binding call is listed as “binds”.

Turning to VTKTGDVA, the antigen binding call is “no binding”.

For the variant VTTKSAAA, the antigen binding call is recorded as “no binding”.

Turning to YTGTSDAV, the antigen binding call is given as “no binding”.

For the variant VTKTGAAA, the antigen binding call is given as “binds”.

VTAGSDAV: the antigen binding call was “no binding”.

Take YTERGDAV: the antigen binding call is “no binding”.

Consider VTGTGDAV, for which the antigen binding call is on record as “no binding”.

For the variant DKEGGYSV, the antigen binding call was “no binding”.

Take DAKEGSLD: the antigen binding call is “no binding”.

Turning to SAAGADWS, the antigen binding call is “no binding”.

With YRTAGAGV, the antigen binding call was “binds”.

For YRTAGSGV, the antigen binding call was “binds”.

Regarding YRTADVGV, the antigen binding call was “no binding”.

With FAGGGDLV, the antigen binding call is on record as “no binding”.

On to VEEEGSVD, for which the antigen binding call is given as “no binding”.

Turning to VTGTGSGD, the antigen binding call is “no binding”.

For the variant FKARGSVD, the antigen binding call is “binds”.

Regarding VKERGSVD, the antigen binding call is “binds”.

With VEGGGSVD, the antigen binding call was “no binding”.

Take VKARGSGD: the antigen binding call is listed as “binds”.

As to VKAAGSVD, the antigen binding call is on record as “no binding”.

With VKGKDSGD, the antigen binding call is “no binding”.

FTETGSVD: the antigen binding call is given as “no binding”.

Take VKARGSVD: the antigen binding call is on record as “binds”.

Take VTGTGYVF: the antigen binding call is “no binding”.

As to FRGKGAAS, the antigen binding call was “binds”.

Regarding YRGKGAAS, the antigen binding call is “binds”.

On to FRGKGAGY, for which the antigen binding call was “binds”.

As for FRGKGASS, the antigen binding call is “binds”.

As to VTGEDDGD, the antigen binding call is “no binding”.

Take DAKENAGD: the antigen binding call is recorded as “no binding”.

For the variant VAKEGAWV, the antigen binding call is “no binding”.

Regarding VEARNAGA, the antigen binding call is “no binding”.

For DEGGTDVA, the antigen binding call is “no binding”.

Regarding SAEATDLY, the antigen binding call is given as “no binding”.

With FAKAGFVA, the antigen binding call is given as “no binding”.

Consider FRGKGAGS, for which the antigen binding call is “binds”.

Take YRGKGAVS: the antigen binding call is given as “binds”.

As to FRGKGAVS, the antigen binding call was “binds”.

Turning to YRRRGSLF, the antigen binding call is reported as “binds”.

Consider YRRRGALF, for which the antigen binding call is listed as “binds”.

For the variant YKEGDSGV chain 1 R87K, the antigen binding call is recorded as “no binding”.

For the variant FKEGGSAA, the antigen binding call was “no binding”.

Turning to FKGRGSLA, the antigen binding call is given as “binds”.

YKGGDDLA: the antigen binding call was “no binding”.

As to SKERGDVA, the antigen binding call is on record as “no binding”.

In the case of YKGRGALA, the antigen binding call was “binds”.

For SKGRGALA, the antigen binding call is recorded as “binds”.

For STGRAALA, the antigen binding call is “no binding”.

Regarding YAGRGDLA, the antigen binding call was “no binding”.

Turning to YKGRGSLA, the antigen binding call is “binds”.

In the case of VEEEGDWD, the antigen binding call was “no binding”.

With YGKGGDLA, the antigen binding call is listed as “no binding”.

On to SKGRSSLA, for which the antigen binding call is recorded as “binds”.

On to DKEEDSLA, for which the antigen binding call is on record as “no binding”.

With SKGRSDGA, the antigen binding call is given as “no binding”.

VKGRSDSA: the antigen binding call is “no binding”.

With FKRAGSLA, the antigen binding call is on record as “binds”.

With YKKGGSLA, the antigen binding call is “binds”.

Regarding VGGTSDWA, the antigen binding call was “no binding”.

SRGRGYGD: the antigen binding call is “no binding”.

With SGGKNSVD, the antigen binding call is “no binding”.

On to SRGRGSVD, for which the antigen binding call was “binds”.

Regarding SRTGSDVD, the antigen binding call is “no binding”.

As for SRGRGAVD, the antigen binding call is reported as “binds”.

Take SGEGGAAV: the antigen binding call is given as “no binding”.

Regarding YRGRGALF, the antigen binding call is listed as “binds”.

For VRGRGALF, the antigen binding call is “binds”.

YRGRGVLF: the antigen binding call is on record as “binds”.

Take VRGRGVSY: the antigen binding call was “no binding”.

For AARADDWV, the antigen binding call is on record as “no binding”.

Regarding FTEEGDGA, the antigen binding call is reported as “no binding”.

Regarding DAGEAFSF, the antigen binding call is on record as “no binding”.

In the case of AGGGNDGV, the antigen binding call is recorded as “no binding”.

For the variant FRGRSSAF, the antigen binding call is on record as “binds”.

For FRGRGSAF, the antigen binding call is listed as “binds”.

With YEERSDAF, the antigen binding call is recorded as “no binding”.

For SAEGDAAD, the antigen binding call was “no binding”.

Values taken from the emibetuzumab library of Makowski et al. (2022).
